# From article PMC7862700, “An all-to-all approach to the identification of sequence-specific readers for epigenetic DNA modifications on cytosine”
# Columns and labels:
# Assay in all cases: DAPPL (digital affinity profiling via proximity ligation, sequencing); 10 mM Tris-HCl pH 7.5, 50 mM NaCl, 1 mM DTT, 4% glycerol, room temperature, 30 min; GST-TFs on glutathione beads, 16-mer random dsDNA library, 0.1% formaldehyde crosslink after washing; high values mean tight binding
# FEV = target: T1, FEV (Homo sapiens, UniProt Q99581 1-238); settings: protein: recombinant; tags: N-terminal GST; dsDNA, one strand shown
# T1 sequence: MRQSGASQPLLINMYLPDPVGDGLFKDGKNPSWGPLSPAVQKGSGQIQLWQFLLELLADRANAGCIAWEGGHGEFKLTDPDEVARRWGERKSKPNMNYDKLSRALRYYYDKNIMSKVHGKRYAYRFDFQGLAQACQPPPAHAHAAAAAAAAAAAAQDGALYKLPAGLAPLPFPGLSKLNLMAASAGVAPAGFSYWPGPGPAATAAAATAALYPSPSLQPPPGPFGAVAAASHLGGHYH
# Outline: (§1)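 Sequencing on an Illumina NextSeq500 followed washing, crosslinking with 0.1% formaldehyde, proximity ligation (BsaI/T4 ligase, 1 h, 37 °C) and PCR amplification of pools that had been incubated for 30 min at room temperature with 200 nmole of a random double-stranded 16-mer DNA library in Tris/NaCl/DTT/glycerol buffer. Each pool held DNA-barcoded human transcription factors, expressed in yeast as GST fusions and captured on glutathione beads, plus a tag-only sample. Binding signal is a hexamer's read frequency for a factor divided by its frequency in the tag-only sample.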
# ETV5 = ETV5 (Homo sapiens, UniProt P41161 1-510); settings: protein: recombinant; tags: N-terminal GST; dsDNA, one strand shown
# Chain of ETV5 (P41161 whole entry): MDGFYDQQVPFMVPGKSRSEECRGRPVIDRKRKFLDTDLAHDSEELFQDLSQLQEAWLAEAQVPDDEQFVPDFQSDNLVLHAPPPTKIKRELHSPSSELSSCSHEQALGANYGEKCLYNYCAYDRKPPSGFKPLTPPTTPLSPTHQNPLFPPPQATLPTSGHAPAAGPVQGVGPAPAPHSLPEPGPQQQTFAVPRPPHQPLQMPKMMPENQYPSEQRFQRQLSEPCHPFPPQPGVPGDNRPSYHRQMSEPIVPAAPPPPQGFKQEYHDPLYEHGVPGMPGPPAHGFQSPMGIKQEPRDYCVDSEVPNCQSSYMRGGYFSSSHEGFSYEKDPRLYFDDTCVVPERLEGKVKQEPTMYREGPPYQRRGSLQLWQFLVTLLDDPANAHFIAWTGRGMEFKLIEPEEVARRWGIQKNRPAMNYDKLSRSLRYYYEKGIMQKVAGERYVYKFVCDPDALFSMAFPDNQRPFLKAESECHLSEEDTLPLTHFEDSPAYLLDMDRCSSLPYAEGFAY
# Outline: as §1
# HSF1 = HSF1 (Homo sapiens, UniProt Q00613 1-529); settings: protein: recombinant; tags: N-terminal GST; chain copies: 3; dsDNA, one strand shown
# Chain of HSF1 (Q00613 whole entry): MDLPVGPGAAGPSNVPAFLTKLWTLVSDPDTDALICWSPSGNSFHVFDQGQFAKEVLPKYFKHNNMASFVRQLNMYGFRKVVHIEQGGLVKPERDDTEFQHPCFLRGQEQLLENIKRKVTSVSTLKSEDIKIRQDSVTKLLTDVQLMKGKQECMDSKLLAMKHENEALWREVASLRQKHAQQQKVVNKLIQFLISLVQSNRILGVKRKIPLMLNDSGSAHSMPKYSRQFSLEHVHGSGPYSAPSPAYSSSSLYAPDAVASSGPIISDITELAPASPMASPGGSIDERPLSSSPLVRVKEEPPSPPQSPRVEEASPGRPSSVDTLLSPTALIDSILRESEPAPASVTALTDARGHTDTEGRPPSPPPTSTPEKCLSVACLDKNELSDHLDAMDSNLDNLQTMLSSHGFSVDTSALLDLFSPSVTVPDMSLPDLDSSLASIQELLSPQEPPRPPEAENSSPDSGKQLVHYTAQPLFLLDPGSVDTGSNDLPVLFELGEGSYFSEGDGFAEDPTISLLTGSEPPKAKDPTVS
# Outline: as §1
# SPIC = target: T2, SPIC (Homo sapiens, UniProt Q8N5J4 1-248); settings: protein: recombinant; tags: N-terminal GST; dsDNA, one strand shown
# T2 sequence: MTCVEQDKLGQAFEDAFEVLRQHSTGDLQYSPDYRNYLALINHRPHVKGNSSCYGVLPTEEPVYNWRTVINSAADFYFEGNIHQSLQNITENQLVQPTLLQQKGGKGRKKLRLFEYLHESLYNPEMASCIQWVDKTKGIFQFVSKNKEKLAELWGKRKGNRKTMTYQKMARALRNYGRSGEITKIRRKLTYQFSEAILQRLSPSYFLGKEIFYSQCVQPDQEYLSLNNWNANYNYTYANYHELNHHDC
# Outline: as §1
# ELF4 = ELF4 (Homo sapiens, UniProt Q99607 1-663); settings: protein: recombinant; tags: N-terminal GST; dsDNA, one strand shown
# Chain of ELF4 (Q99607 whole entry): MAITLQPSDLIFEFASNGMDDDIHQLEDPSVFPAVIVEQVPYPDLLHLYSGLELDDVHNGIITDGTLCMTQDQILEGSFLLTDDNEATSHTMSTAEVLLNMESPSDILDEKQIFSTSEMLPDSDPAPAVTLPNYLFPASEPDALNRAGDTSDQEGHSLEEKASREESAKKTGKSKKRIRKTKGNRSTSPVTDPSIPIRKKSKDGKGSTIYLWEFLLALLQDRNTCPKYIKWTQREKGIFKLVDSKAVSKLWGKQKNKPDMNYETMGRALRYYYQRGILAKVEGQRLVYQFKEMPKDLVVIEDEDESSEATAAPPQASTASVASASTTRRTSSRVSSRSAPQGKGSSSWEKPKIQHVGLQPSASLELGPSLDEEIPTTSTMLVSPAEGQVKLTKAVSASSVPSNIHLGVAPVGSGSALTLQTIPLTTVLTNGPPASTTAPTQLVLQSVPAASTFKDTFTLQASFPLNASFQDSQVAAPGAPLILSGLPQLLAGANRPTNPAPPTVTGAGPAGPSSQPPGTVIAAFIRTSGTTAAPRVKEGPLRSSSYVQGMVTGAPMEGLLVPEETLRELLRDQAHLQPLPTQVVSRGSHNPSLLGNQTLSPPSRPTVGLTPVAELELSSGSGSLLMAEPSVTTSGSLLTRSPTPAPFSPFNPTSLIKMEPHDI
# Outline: as §1
# ELK4 = target: T3, ELK4 (Homo sapiens, UniProt P28324-2 1-405); settings: protein: recombinant; tags: N-terminal GST; dsDNA, one strand shown
# T3 sequence: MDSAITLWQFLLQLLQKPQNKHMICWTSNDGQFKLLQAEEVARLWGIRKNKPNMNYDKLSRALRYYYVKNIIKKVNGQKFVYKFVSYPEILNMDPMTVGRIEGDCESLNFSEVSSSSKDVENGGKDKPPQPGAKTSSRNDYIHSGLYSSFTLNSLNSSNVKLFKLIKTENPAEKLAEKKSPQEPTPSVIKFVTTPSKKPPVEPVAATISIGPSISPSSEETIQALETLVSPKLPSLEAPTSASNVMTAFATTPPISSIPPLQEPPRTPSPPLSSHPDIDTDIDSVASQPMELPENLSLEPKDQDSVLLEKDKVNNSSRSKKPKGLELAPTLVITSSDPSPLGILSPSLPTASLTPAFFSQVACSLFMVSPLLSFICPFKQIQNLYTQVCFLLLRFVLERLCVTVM
# Outline: as §1
# ETV2 = target: T4, ETV2 (Homo sapiens, UniProt O00321 1-342); settings: protein: recombinant; tags: N-terminal GST; dsDNA, one strand shown
# T4 sequence: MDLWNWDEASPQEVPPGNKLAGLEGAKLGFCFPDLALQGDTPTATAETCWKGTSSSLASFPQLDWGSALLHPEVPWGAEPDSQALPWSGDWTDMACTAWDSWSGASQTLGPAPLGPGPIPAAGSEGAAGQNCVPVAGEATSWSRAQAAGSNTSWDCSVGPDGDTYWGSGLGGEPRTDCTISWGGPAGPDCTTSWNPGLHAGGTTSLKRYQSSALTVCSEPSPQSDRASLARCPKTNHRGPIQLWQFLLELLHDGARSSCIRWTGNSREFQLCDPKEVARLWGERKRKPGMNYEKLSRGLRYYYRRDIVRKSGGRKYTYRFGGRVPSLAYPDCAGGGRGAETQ
# Outline: as §1
# ELF3 = target: T5, ELF3 (Homo sapiens, UniProt P78545 1-371); settings: protein: recombinant; tags: N-terminal GST; dsDNA, one strand shown
# T5 sequence: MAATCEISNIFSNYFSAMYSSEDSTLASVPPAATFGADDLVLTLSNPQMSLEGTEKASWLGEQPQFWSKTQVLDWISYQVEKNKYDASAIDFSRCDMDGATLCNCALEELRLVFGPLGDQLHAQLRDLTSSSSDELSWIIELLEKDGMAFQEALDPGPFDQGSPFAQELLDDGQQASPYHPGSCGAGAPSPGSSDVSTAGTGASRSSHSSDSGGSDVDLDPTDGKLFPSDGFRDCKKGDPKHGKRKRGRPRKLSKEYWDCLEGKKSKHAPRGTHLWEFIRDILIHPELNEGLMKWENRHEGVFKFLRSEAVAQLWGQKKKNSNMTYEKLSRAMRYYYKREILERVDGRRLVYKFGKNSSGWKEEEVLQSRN
# Outline: as §1
# CRX = CRX (Homo sapiens, UniProt O43186 1-299); settings: protein: recombinant; tags: N-terminal GST; dsDNA, one strand shown
# Chain of CRX (O43186 whole entry): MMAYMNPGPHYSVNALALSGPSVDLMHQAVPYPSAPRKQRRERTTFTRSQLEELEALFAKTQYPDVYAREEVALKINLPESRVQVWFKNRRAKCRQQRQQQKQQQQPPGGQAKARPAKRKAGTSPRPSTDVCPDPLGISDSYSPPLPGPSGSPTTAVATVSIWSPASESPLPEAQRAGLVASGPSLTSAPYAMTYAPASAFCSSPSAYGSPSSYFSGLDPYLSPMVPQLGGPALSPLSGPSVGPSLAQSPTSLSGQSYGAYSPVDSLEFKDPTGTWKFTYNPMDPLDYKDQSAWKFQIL
# Outline: as §1
# ETV1 = ETV1 (Homo sapiens, UniProt P50549 1-477); settings: protein: recombinant; tags: N-terminal GST; dsDNA, one strand shown
# Chain of ETV1 (P50549 whole entry): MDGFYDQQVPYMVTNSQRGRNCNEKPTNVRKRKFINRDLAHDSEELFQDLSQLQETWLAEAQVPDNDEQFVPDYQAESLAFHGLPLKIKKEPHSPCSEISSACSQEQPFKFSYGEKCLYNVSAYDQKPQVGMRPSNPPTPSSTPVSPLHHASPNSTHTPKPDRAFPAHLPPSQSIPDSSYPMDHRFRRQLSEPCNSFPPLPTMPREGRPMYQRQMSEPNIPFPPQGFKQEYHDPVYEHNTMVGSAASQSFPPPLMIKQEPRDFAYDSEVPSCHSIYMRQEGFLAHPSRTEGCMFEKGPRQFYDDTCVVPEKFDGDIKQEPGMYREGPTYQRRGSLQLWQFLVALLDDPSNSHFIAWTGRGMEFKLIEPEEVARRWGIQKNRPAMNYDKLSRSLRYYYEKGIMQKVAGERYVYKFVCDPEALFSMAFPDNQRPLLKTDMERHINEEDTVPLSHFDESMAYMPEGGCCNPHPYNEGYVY
# Outline: as §1
# ERF = target: T6, ERF (Homo sapiens, UniProt P50548 1-548); settings: protein: recombinant; tags: N-terminal GST; dsDNA, one strand shown
# T6 sequence: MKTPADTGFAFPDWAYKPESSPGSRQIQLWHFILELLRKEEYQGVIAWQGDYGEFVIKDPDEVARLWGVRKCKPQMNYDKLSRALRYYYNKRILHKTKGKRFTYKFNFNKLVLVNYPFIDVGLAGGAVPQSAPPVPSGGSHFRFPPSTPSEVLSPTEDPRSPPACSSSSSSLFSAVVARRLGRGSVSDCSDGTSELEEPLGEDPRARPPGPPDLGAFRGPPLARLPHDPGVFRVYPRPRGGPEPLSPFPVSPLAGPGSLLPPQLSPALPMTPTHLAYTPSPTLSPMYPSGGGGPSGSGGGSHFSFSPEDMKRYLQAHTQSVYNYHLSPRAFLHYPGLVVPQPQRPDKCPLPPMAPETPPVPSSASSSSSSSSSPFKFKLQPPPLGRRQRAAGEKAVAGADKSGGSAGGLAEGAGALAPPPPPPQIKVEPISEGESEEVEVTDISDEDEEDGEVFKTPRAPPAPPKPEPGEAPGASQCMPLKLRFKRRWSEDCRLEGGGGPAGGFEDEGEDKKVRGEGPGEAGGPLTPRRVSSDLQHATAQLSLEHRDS
# Outline: as §1
# ETV3L = target: T7, ETV3L (Homo sapiens, UniProt Q6ZN32 1-361); settings: protein: recombinant; tags: N-terminal GST; dsDNA, one strand shown
# T7 sequence: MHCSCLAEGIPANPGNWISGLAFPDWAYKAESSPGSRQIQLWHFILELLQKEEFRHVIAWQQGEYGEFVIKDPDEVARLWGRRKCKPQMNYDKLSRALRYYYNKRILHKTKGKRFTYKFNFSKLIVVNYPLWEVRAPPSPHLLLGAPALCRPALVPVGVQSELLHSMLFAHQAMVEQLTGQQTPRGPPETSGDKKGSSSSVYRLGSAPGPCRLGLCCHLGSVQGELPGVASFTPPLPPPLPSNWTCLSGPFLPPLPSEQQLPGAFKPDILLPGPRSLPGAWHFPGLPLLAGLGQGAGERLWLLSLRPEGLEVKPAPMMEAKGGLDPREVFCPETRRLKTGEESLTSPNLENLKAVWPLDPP
# Outline: as §1
# ETS2 = target: T8, ETS2 (Homo sapiens, UniProt P15036 1-469); settings: protein: recombinant; tags: N-terminal GST; dsDNA, one strand shown
# T8 sequence: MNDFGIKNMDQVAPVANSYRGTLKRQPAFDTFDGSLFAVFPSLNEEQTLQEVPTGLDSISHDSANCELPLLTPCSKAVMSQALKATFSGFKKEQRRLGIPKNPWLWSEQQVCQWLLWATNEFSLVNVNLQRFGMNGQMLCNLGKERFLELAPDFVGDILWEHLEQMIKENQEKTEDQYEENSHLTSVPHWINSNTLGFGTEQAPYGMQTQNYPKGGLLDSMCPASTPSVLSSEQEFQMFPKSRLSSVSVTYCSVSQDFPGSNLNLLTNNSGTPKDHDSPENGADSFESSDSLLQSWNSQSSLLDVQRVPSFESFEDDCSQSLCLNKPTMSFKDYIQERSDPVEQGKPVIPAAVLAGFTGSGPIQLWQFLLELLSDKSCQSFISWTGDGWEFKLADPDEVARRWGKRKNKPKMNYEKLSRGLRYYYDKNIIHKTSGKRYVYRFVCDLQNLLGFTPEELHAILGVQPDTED
# Outline: as §1
# SPDEF = target: T9, SPDEF (Homo sapiens, UniProt O95238 1-335); settings: protein: recombinant; tags: N-terminal GST; dsDNA, one strand shown
# T9 sequence: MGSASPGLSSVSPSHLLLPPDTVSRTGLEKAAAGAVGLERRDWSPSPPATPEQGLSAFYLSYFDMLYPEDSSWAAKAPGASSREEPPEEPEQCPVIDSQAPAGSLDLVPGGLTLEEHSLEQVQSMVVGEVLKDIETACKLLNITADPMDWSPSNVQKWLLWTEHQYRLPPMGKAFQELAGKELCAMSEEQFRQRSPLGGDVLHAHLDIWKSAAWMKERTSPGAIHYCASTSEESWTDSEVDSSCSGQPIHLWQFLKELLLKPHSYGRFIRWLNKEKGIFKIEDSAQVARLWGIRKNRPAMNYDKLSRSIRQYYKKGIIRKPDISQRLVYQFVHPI
# Outline: as §1
# ETV7 = target: T10, ETV7 (Homo sapiens, UniProt Q9Y603 1-341); settings: protein: recombinant; tags: N-terminal GST; dsDNA, one strand shown
# T10 sequence: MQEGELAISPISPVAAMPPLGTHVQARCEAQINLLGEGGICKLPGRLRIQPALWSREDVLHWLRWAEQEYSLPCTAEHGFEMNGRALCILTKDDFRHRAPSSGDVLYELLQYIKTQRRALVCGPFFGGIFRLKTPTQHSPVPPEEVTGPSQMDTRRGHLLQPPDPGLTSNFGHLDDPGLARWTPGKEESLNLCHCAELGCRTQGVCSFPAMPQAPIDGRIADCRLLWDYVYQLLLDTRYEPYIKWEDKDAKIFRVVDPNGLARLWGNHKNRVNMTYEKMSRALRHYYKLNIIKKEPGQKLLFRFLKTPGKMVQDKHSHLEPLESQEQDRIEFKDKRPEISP
# Outline: as §1
# ELF5 = target: T11, ELF5 (Homo sapiens, UniProt Q9UKW6-2 1-255); settings: protein: recombinant; tags: N-terminal GST; dsDNA, one strand shown
# T11 sequence: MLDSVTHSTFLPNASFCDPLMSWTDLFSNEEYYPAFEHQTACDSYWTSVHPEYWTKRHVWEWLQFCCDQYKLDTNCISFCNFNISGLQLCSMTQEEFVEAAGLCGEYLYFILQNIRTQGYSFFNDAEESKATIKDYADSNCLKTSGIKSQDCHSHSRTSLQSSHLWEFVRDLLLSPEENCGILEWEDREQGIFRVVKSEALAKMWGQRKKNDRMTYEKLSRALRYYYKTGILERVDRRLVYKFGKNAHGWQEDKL
# Outline: as §1
# ETV3 = target: T12, ETV3 (Homo sapiens, UniProt P41162-2 1-143); settings: protein: recombinant; tags: N-terminal GST; dsDNA, one strand shown
# T12 sequence: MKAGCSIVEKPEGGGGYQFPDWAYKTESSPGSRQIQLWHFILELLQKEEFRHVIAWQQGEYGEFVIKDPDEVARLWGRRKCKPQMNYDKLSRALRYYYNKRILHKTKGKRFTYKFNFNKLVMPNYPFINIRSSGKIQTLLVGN
# Outline: as §1
# ETV6 = ETV6 (Homo sapiens, UniProt P41212 1-452); settings: protein: recombinant; tags: N-terminal GST; dsDNA, one strand shown
# Chain of ETV6 (P41212 whole entry): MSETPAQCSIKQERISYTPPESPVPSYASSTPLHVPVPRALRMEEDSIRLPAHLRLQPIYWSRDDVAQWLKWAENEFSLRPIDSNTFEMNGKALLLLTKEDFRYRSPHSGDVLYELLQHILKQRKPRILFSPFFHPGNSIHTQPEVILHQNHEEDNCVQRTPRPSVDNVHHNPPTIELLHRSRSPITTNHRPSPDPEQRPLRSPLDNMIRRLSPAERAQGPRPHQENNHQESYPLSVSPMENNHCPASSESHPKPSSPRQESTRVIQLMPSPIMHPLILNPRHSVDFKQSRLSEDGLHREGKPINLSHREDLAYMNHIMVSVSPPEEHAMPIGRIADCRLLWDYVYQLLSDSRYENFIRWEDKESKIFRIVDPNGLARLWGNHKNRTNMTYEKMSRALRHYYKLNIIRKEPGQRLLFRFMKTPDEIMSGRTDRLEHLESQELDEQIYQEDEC
# Outline: as §1
sequence,measurement,setting,value
GTCTCC,binding signal,FEV,"1.53 fold enrichment (6-mer frequency, TF over GST control)"
same,binding signal,ETV5,"1.46 fold enrichment (6-mer frequency, TF over GST control)"
same,binding signal,HSF1,"1.15 fold enrichment (6-mer frequency, TF over GST control)"
same,binding signal,SPIC,"1.32 fold enrichment (6-mer frequency, TF over GST control)"
same,binding signal,ELF4,"1.43 fold enrichment (6-mer frequency, TF over GST control)"
same,binding signal,ELK4,"1.46 fold enrichment (6-mer frequency, TF over GST control)"
same,binding signal,ETV2,"1.38 fold enrichment (6-mer frequency, TF over GST control)"
same,binding signal,ELF3,"1.46 fold enrichment (6-mer frequency, TF over GST control)"
same,binding signal,CRX,"1.04 fold enrichment (6-mer frequency, TF over GST control)"
same,binding signal,ETV1,"1.37 fold enrichment (6-mer frequency, TF over GST control)"
same,binding signal,ERF,"1.45 fold enrichment (6-mer frequency, TF over GST control)"
same,binding signal,ETV3L,"1.67 fold enrichment (6-mer frequency, TF over GST control)"
same,binding signal,ETS2,"1.52 fold enrichment (6-mer frequency, TF over GST control)"
same,binding signal,SPDEF,"1.47 fold enrichment (6-mer frequency, TF over GST control)"
same,binding signal,ETV7,"1.32 fold enrichment (6-mer frequency, TF over GST control)"
same,binding signal,ELF5,"1.4 fold enrichment (6-mer frequency, TF over GST control)"
same,binding signal,ETV3,"1.52 fold enrichment (6-mer frequency, TF over GST control)"
same,binding signal,ETV6,"1.51 fold enrichment (6-mer frequency, TF over GST control)"
